Records with an inconclusive call do not appear. The source made the active and inactive calls. Calls follow the shape of the dose curve; as a rule, active = well fitted inhibition curve with a large enough effect; inconclusive = small, poorly fitted or top-dose-only effect; inactive = flat fitted curve, though single readings scatter.
Each molecule was assayed on CRL-7250 (assay: qHTS assay to identify novel small-molecules to repurpose for Merkel cell carcinoma treatment (AID 1296009; also: nearly all actives have a fitted effect of over 60% in size)). Settings: MCC and control cell lines, CellTiter-Glo viability, 72 h; at 44.8 µM (top of the series) unless noted.
Method in brief: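 Cell viability measured by CellTiter-Glo following 72 hr compound treatment at 37 degree celsius, with NPC and MIPE libraries tested in 8- and 11-point concentration series.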

| Compound | outcome |
| --- | --- |
| CCOc1cc(CC(=O)N[C@@H](CC(C)C)c2ccccc2N2CCCCC2)ccc1C(=O)O | inactive |
| O=C(Oc1ccccc1)c1ccccc1O | inactive |
| CCCCN(CCCC)CCCOC(=O)c1ccc(N)cc1 | inactive |
| CN1N=C(C(N)=O)CCC1=O | inactive |
| COc1ccc(C(=O)c2ccccc2O)c(O)c1 | inactive |
| CCO/C([O-])=N/c1c[n+](N2CCOCC2)no1 | inactive |
| NC(=O)N[C@@H](CCC(=O)O)C(=O)O | inactive |
| CCN1CCC[C@H]1CNC(=O)c1c(O)c(Cl)cc(Cl)c1OC | inactive |
| COc1ccc(C(=O)NCc2ccc(OCCN(C)C)cc2)cc1OC | inactive |
| S=P(N1CC1)(N1CC1)N1CC1 | inactive [at 92 µM] |
| COc1cc(O)cc(O)c1 | inactive |
| CO[C@@]1(NC(=O)Cc2cccs2)C(=O)N2C(C(=O)O)=C(COC(N)=O)CS[C@@H]21 | inactive |
| O=C(O)c1c(O)c(-c2ccccc2)nc2ccccc12 | inactive |
| C[C@H](NC(CCc1ccccc1)C(=O)O)C(=O)N1CCC[C@H]1C(=O)O (some centres undefined) | inactive |
| CC(C)Cn1cnc2c(N)nc3ccccc3c21 | inactive [at 17.4 µM] |
| Cc1c[nH]c2ccccc12 | inactive |
| C[C@](N)(Cc1ccc(O)cc1)C(=O)O | inactive [at 4.96 µM] |
| CC(=O)NC[C@H]1CN(c2ccc(N3CCOCC3)c(F)c2)C(=O)O1 | inactive |
| CC[C@H]1OC(=O)[C@H](C)[C@@H](O[C@H]2C[C@@](C)(OC)[C@@H](O)[C@H](C)O2)[C@H](C)[C@@H](O[C@@H]2O[C@H](C)C[C@H](N(C)C)[C@@H]2O)[C@](C)(O)C[C@@H](C)CN(C)[C@H](C)[C@@H](O)[C@]1(C)O | inactive |
